DT40 TDP1 no CPT: qHTS for Inhibitors of human tyrosyl-DNA phosphodiesterase 1 (TDP1): qHTS in cells in absence of CPT; DT40 Tdp1-/- hTDP1 cells, no CPT, ATP luminescence, 48 h; Potency, µM (doses to about 46.2 µM), without a hit: at the highest dose activity change, negative = growth inhibition, most hits filed as inhibitors; actives 15% (n = 420,000); AID 686978, 2013; further: potency means the concentration at half of the fitted maximal effect; nearly all actives have a fitted effect of over 55% in size
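Chicken DT40 Tdp1-/- cells stably complemented with human TDP1 were seeded at 400 cells/well with DMSO in place of 20 nM camptothecin. After compound pinning, cells grew at least 48 hr at 37 °C; viability read by CellTiter-Glo luminescence.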
IL1B secr inh: inhibitors of inflammasome signaling (IL-1 beta secretion); THP-1 LPS/ATP IL-1B secretion, AlphaLISA, 16 h; active compounds read low; activity change, % at 57.5 µM; actives 4.7% (n = 360,000); AID 743279; in the data active means activity change below about -50%; inconclusive means mostly about -30% to -49%
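THP-1 cells pretreated 1 hr with compounds (up to 57.5 uM final), then stimulated with LPS (250 ng/mL final) plus ATP (1.25 mM final); secreted IL-1B measured by AlphaLISA after 16 hr, decreased signal indicating inhibition.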
HT1080 IDH1KD tx: HT-1080 IDH1 knockdown cell toxicity (counter line) | HT-1080 IDH1 knockdown viability, ATP luminescence, 48 h | Potency, µM (doses to about 46.1 µM), without a hit: at the top dose activity, negative = toxicity, hits mostly cytotoxic | actives 2% (n = 360,000) | AID 686971;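 further: potency means the concentration at half of the fitted maximal effect; 0% = DMSO wells and -100% = cell-free medium wells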
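Using the IDH1-knockdown HT-1080 line run in the same batch and compound series as the NT line, viability after 48 h at 37 °C was determined by CellTiter-Glo luminescence and expressed as % activity.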
HT1080-NT tox: kills 2HG-producing HT-1080-NT fibrosarcoma cells; HT-1080-NT fibrosarcoma viability, CellTiter-Glo ATP luminescence, 48 h; Potency, µM (highest dose often 46.1 µM), for the others: at the top dose activity, negative = less viability, usual class: cytotoxic; actives 1.6% (n = 360,000); AID 686970;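 further: NT is the 2HG producing partner of a matched IDH1 knockdown line; potency means the concentration at half of the fitted maximal effect; 0% = DMSO-treated cells and -100% = media-only wells without cells; nearly all actives have a fitted effect of over 55% in size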
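Viability by CellTiter-Glo luminescence after 48 h compound exposure at 37C of HT-1080-NT cells (750/well, RPMI, 5% FBS). % activity scaled between DMSO wells and medium-only wells, then curve-fitted and categorized by curve class.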
TDP1 cell CPT: growth inhibition of DT40 Tdp1-/-;hTDP1 cells with camptothecin (screen for TDP1 inhibitors). AID 686979. chicken DT40 Tdp1-/-;hTDP1 cells + 20 nM CPT, ATP luminescence, 48 h. actives 12% (n = 420,000). Potency, µM (series often up to 46.2 µM), without a hit: top-dose activity change, negative = growth inhibition, usual class: inhibitors; further: potency means the concentration at half of the fitted maximal effect; nearly all actives have a fitted effect of over 55% in size
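Chicken DT40 Tdp1-/- cells complemented with human TDP1, 400 cells/well, exposed to compounds plus 20 nM camptothecin for at least 48 h at 37 C; viability read as ATP content by CellTiter-Glo luminescence.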
Numbers without * were called inactive; ? = inconclusive; · = no result shown; [ ] = remark or other dose. Sampled rows, rich in hits. Any-hit rate of the full collection: about 19%. Unless noted, the call rests on the fitted dose curve; in most records, active means well fitted curve in the direction sought with a large enough effect; inconclusive means small, poorly fitted or top-dose-only effect, or another doubt; inactive means no such curve, though single readings can be large; an effect the other way counts as inactive or inconclusive. Unless noted, on the % scale 0 is the no-effect control and ±100 the full control effect.

SMILES	DT40 TDP1 no CPT	IL1B secr inh	HT1080 IDH1KD tx	HT1080-NT tox	TDP1 cell CPT
CCCCCCn1c(=O)n2n(c1=O)[C@@H]1CN(S(=O)(=O)c3ccc(C)cc3)C[C@]1(O)[C@@H](OC(=O)NCc1ccccc1F)C2	?	-1	?	?	?
Cc1ccc(S(=O)(=O)NCC(=O)N(CC2CCCO2)C(C(=O)NC2CCCCC2)C(C)C)cc1 (configuration not stated)	-29%	-5	7%	14%	-22%
CCN(CC)S(=O)(=O)c1ccc(C(=O)NCCc2cc3c(OC)ccc(OC)c3[nH]c2=O)cc1	16µM*	49	9%	10%	?
Nc1c(C(=O)NCc2ccc(F)cc2)c2nc3ccccc3nc2n1CCCN1CCOCC1	18µM*	-10	?	?	?
COCCSc1ccccc1C(=O)N1CCN(Cc2ccccc2)CC1	-1%	?	3%	-4%	-26%
COc1cc(OC)cc(C(=O)NC2CCCN(Cc3ccc(Cl)cc3)C2)c1 (configuration not stated)	?	3	-15%	-15%	?
CCOc1ccc(CCN2C(=O)C(=O)N([C@@H](CC(C)C)CN3CCC[C@H]3CN3C(=O)C(=O)NC[C@@H]3CC(C)C)C[C@@H]2Cc2ccc(O)cc2)cc1	?	-72*	?	-24%	16µM*
CCOC(=O)/C(C#N)=C/c1c(N2CCN(C)CC2)nc2ccccn2c1=O	-14%	-14	4%	3%	5%
Cc1csc2c(N3CCN(C(=S)Nc4ccc(C(F)(F)F)cc4)CC3)ncnc12	?	12	-4%	-14%	?
Cc1nn(-c2ccccc2)c2nc(C3CC3)cc(C(=O)Nc3ccccc3F)c12	5.8µM*	·	·	·	7.3µM*
O=C(Nc1ccc(NC(=O)C2CCCCC2)nc1)c1cccs1	12µM*	-23	-2%	-6%	?
Cc1ccc(S(=O)(=O)N2CCCc3cc(NS(=O)(=O)c4cccc(Cl)c4)ccc32)cc1	21µM*	·	·	·	21µM*
CN(Cc1ccccc1)c1ncnc2sccc12	12µM*	-3	?	-27%	?
CSc1nnc2c3ccccc3n(Cc3ccccc3)c2n1	?	-15	-3%[9.24 µM]	-2%	?
COc1ccc(C(=O)COC(=O)c2ccc(N(C)C)cc2)cc1	-28%	21	20%	24%	-8%
COC(=O)c1c(NC(=S)NN2CCN(C)CC2)sc2c1CCC(C)C2 (configuration not stated)	?	-69*	16µM*	18µM*	?
O=C(NCc1ccccc1)C(c1ccc(-c2ccccc2)cc1)N1CCN(c2ccccc2F)CC1 (configuration not stated)	?	-8	2%	-5%	18µM*
CC1CN(S(=O)(=O)c2ccc(NC(=O)c3cc(-c4ccccc4O)n[nH]3)cc2)CC(C)O1 (configuration not stated)	?	-51*	?	?	21µM*
C=CCNC(=S)N1CCN(Cc2ccccc2)CC1	16%	3	0%	0%	-17%
NC(=O)COC(=O)[C@@H]1CC(O)CN1S(=O)(=O)c1ccc2c(c1)OCCO2 (some centres not stated)	0%	9	-1%	-3%	-13%
COc1ccc(S(=O)(=O)c2c(Nc3ccccc3F)sc(C(=O)c3cccc(OC)c3)c2N)cc1	6.5µM*	·	·	·	5.2µM*
Cn1cc(-c2csc(C(C)(O)c3cccc(F)c3)n2)cn1 (configuration not stated)	-12%	18	-10%	3%	-9%
COc1ccccc1NS(=O)(=O)c1ccc(C)c(C(=O)NC2CCN(Cc3ccccc3)CC2)c1	16µM*	-57*	-15%	-12%	21µM*
Cc1ccc(S(=O)(=O)N(C)C[C@@H]2Oc3ccc(NS(=O)(=O)c4ccccc4)cc3CC(=O)N([C@@H](C)CO)C[C@H]2C)cc1	?	9	-2%	-14%	?
CCOC(=O)c1ccc(N2C(=O)c3[nH]nc(-c4ccccc4)c3C2c2ccc(CC)cc2)cc1 (configuration not stated)	18µM*	·	·	·	21µM*
SMILES	DT40 TDP1 no CPT	IL1B secr inh	HT1080 IDH1KD tx	HT1080-NT tox	TDP1 cell CPT
CCOC(=O)c1ccc(N2C(=O)c3n[nH]c(-c4cccs4)c3C2c2cccc(OC)c2)cc1 (configuration not stated)	10µM*	·	·	·	26µM*
Nc1ncncc1-c1ccc([N+](=O)[O-])cc1	?	-2	6%	0%	16µM*
CCCCOC(=O)c1c(C)oc2ccc(NS(=O)(=O)c3ccc4c5c(cccc35)C(=O)N4)cc12	18µM*	-28	-1%	-18%	?
O=C(Nc1ccc([N+](=O)[O-])cc1)c1cccc([N+](=O)[O-])c1	9%	34	-21%	-19%	6%
CCOc1ccccc1N1C(=O)CN(Cc2ccc(OC)c(OC)c2)C1=S	?	0	-8%	-3%	?
C=CCn1c(SCC(=O)N2CCc3ccccc3C2)nc2sc(C)cc2c1=O	26µM*	?	-28%	-23%	?
COc1cc2c(cc1OC)CN(C(=O)c1ccc(OC)c(S(=O)(=O)N3CCCC3)c1)CC2	29µM*	-8	-16%	-6%	?
C=CCN1[C@H](COCc2ccccc2)C=CS1(=O)=O	-1%	-23	13%	16%	-15%
CCOC(=O)c1c(C)[nH]c(CCC(=O)Nc2ccc(Cl)cc2C)c1C	?	·	·	·	-41%
Cc1nn(Cc2ccccc2Cl)c(C)c1NC(=O)c1noc(C(C)C)c1[N+](=O)[O-]	0%	4	-3%	-6%	-7%
CCCn1c(O)c(C=Nc2ccccc2)sc1=S	?	-9	-4%	-19%	-5%
Cc1ccc(C(=O)Nc2nc3ccc(S(=O)(=O)N4CCCC4)cc3s2)cc1	-12%	·	·	·	-2%
CCC(C)[C@H](NC(=O)N1CCn2c1nc1ccccc12)C(=O)NCc1ccccc1 (some centres not stated)	?	0	-17%	-20%	?
COc1ccccc1N1CCN(c2ccc3c(c2)S(=O)(=O)c2cccc(C(=O)NCc4ccc(F)cc4)c2C3=O)CC1	2.6µM*	-6	-1%	-4%	?
Cc1ccc(S(=O)(=O)N2CCOCC2)cc1NC(=O)CSc1nnc(COc2ccccc2F)n1N	-22%	-1	18%	7%	-20%
O=[N+]([O-])c1cc(-n2cnnn2)ccc1N1CCC(Cc2ccccc2)CC1	9.2µM*	-24	-14%	-3%	23µM*
